Test [1] is described as follows: NCI Yeast Anticancer Drug Screen. Data for the rad50 strain (AID 155).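 Note: 0% = growth of vehicle-only cultures of the same strain.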 The settings on record: S. cerevisiae rad50 strain growth inhibition, stronger effect = higher value. Put shortly:
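Relative growth inhibition (compound vs vehicle) was measured in yeast with a defined repair-gene alteration.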

A short description of test [2]: NCI Yeast Anticancer Drug Screen. Data for the mec2-1 strain (AID 157). The conditions noted are these: S. cerevisiae mec2-1 strain, stronger effect = higher value. In outline:
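Strain: mec2-1 (DNA repair/cell cycle alteration). Compound exposure, then growth measured; inhibition expressed relative to vehicle.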

Test [3] in a line: NCI Yeast Anticancer Drug Screen. Data for the sgs1 mgt1 strain (AID 161).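 Note: 0% = growth of cultures given vehicle only.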 The settings on record: S. cerevisiae sgs1 mgt1 strain, stronger effect = higher value. Put shortly:
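Mutant yeast exposed to compound; growth scored against vehicle-only wells.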

Test [4] in a line: NCI Yeast Anticancer Drug Screen. Data for the cln2 rad14 strain (AID 165).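 Note: 0% = growth equal to vehicle treated cultures.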 The settings on record: S. cerevisiae cln2 rad14 strain, stronger effect = higher value. In outline: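 Compounds are applied to the cln2 rad14 yeast strain, and growth is then compared with that of vehicle-treated cultures to give inhibition.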
Test [5] is described as follows: NCI Yeast Anticancer Drug Screen. Data for the bub3 strain (AID 167). The settings on record: S. cerevisiae bub3 mutant strain, stronger effect = higher value. Put shortly: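 Screening used yeast with an engineered genetic alteration affecting cell cycle control. Compound-exposed cultures were compared with vehicle cultures, and reduced growth was taken as inhibition.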
Test [6] is described as follows: NCI Yeast Anticancer Drug Screen. Data for the mlh1 rad18 strain (AID 175). The settings on record: S. cerevisiae mlh1 rad18 strain growth inhibition, stronger effect = higher value. Put shortly:
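Read-out is yeast growth inhibition, calculated against vehicle-only controls. The compound was applied to a strain engineered with DNA damage repair alterations.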

[7] abbreviates: at 5.0 µM (retest, dose inferred, filed as 0.5).
[8] abbreviates: at 50.0 µM (retest, dose inferred, filed as 5.0).

The panel holds about 79,000 compounds, 15% with a hit somewhere; the sample as a whole holds those more often. A number with no mark means an inactive call. Active and inactive are the calls of the source. Cut-off read from the data, not from the text of the source: active = growth inhibition above about 70%; inactive = the rest.

In the case of `CCCCCCCCCCCCCCCC[NH][Ge]([NH]CCCCCCCCCCCCCCCC)([NH]CCCCCCCCCCCCCCCC)[NH]CCCCCCCCCCCCCCCC`, the growth inhibition in test [1] (setting [7]) was 98% (active); in test [1] (setting [8]) it was 96% (active); in test [1] (at 50.0 µM) it was 87.4% (active); in test [2] (setting [7]) it was 99% (active); in test [2] (setting [8]), 97% (active); in test [2] (at 50.0 µM), 91.5% (active). For the same compound, the growth inhibition was 99% (active) in test [3] (setting [7]); 96% (active) in test [3] (setting [8]); 90.2% (active) in test [3] (at 50.0 µM); 99% (active) in test [4] (setting [7]); 96% (active) in test [4] (setting [8]); 89.2% (active) in test [4] (at 50.0 µM). The growth inhibition in test [5] (setting [7]) is 99% (active); in test [5] (setting [8]), 97% (active); in test [5] (at 50.0 µM), 87.2% (active); in test [6] (setting [7]), 98% (active); in test [6] (setting [8]) it was 95% (active); in test [6] (at 50.0 µM) it was 87.2% (active).
In the case of `c1ccc2sc(SSN3CCOCC3)nc2c1`, the growth inhibition was 78% (active) in test [1] (setting [7]); 99% (active) in test [1] (setting [8]); 94.4% (active) in test [1] (at 50.0 µM); 28% in test [2] (setting [7]); 98% (active) in test [2] (setting [8]); 89.2% (active) in test [2] (at 50.0 µM). The growth inhibition is 18% in test [3] (setting [7]); 99% (active) in test [3] (setting [8]); 66.8% in test [3] (at 50.0 µM); 76% (active) in test [4] (setting [7]); 97% (active) in test [4] (setting [8]); 96.3% (active) in test [4] (at 50.0 µM). Also, the growth inhibition in test [5] (setting [7]) was 64%; in test [5] (setting [8]), 98% (active); in test [5] (at 50.0 µM), 86.4% (active); in test [6] (setting [7]), 34%; in test [6] (setting [8]) it was 99% (active); in test [6] (at 50.0 µM), 94% (active).
On to `COc1ccccc1CN1CCCN(Cc2ccccc2OC)C1c1cc(Cl)cc(Cl)c1O`, for which the growth inhibition in test [1] (setting [7]) was 16%; in test [1] (setting [8]), 93% (active); in test [1] (at 50.0 µM) it was 69.2%; in test [2] (setting [7]) it was 11%; in test [2] (setting [8]) it was 100% (active); in test [2] (at 50.0 µM), 15.3%. Moreover, the growth inhibition was 19% in test [3] (setting [7]); 99% (active) in test [3] (setting [8]); 97.5% (active) in test [3] (at 50.0 µM); -2% in test [4] (setting [7]); 97% (active) in test [4] (setting [8]); 6.2% in test [4] (at 50.0 µM). Besides, the growth inhibition in test [5] (setting [7]) was 4%; in test [5] (setting [8]), 98% (active); in test [5] (at 50.0 µM), 9.3%; in test [6] (setting [7]), 52%; in test [6] (setting [8]) it was 99% (active); in test [6] (at 50.0 µM), 78.6% (active).
For `CN(C)CC1CCc2ccc3ccccc3c2C1=O` (stereo not given), the growth inhibition in test [1] (setting [7]) was 9%; in test [1] (setting [8]), 34%; in test [1] (at 50.0 µM), 25.9%; in test [2] (setting [7]) it was -13%; in test [2] (setting [8]) it was 27%; in test [2] (at 50.0 µM), 31.6%. The growth inhibition is 16% in test [3] (setting [7]); 48% in test [3] (setting [8]); 56.4% in test [3] (at 50.0 µM); 6% in test [4] (setting [7]); 29% in test [4] (setting [8]); 7.95% in test [4] (at 50.0 µM). The growth inhibition in test [5] (setting [7]) is 10%; in test [5] (setting [8]), 63%; in test [5] (at 50.0 µM), 48.8%; in test [6] (setting [7]) it was 29%; in test [6] (setting [8]), 65%; in test [6] (at 50.0 µM), 15.4%.
Take `C=C(Br)COc1ccc2c(C)cc(=O)oc2c1`: the growth inhibition in test [1] (setting [7]) was 38%; in test [1] (setting [8]), 39%; in test [1] (at 50.0 µM), 67.5%; in test [2] (setting [7]) it was 35%; in test [2] (setting [8]), 32%; in test [2] (at 50.0 µM), 25.7%. Besides, the growth inhibition in test [3] (setting [7]) was 42%; in test [3] (setting [8]) it was 47%; in test [3] (at 50.0 µM) it was 75.2% (active); in test [4] (setting [7]), 38%; in test [4] (setting [8]) it was 32%; in test [4] (at 50.0 µM), 36%. The growth inhibition in test [5] (setting [7]) was 45%; in test [5] (setting [8]), 43%; in test [5] (at 50.0 µM), 68.8%; in test [6] (setting [7]), 49%; in test [6] (setting [8]), 51%; in test [6] (at 50.0 µM), 49.8%.
Consider `O=C(c1ccccc1)c1ccc(Cl)cc1`, for which the growth inhibition in test [1] (setting [7]) was -1%; in test [1] (setting [8]) it was -16%; in test [1] (at 50.0 µM), 66.2%; in test [2] (setting [7]) it was -3%; in test [2] (setting [8]) it was -5%; in test [2] (at 50.0 µM), 37.4%. Besides, the growth inhibition in test [3] (setting [7]) was 2%; in test [3] (setting [8]) it was 4%; in test [3] (at 50.0 µM), 74.2% (active); in test [4] (setting [7]) it was 1%; in test [4] (setting [8]) it was 2%; in test [4] (at 50.0 µM), -3%. Further, the growth inhibition is -42% in test [5] (setting [7]); 0% in test [5] (setting [8]); 73.8% (active) in test [5] (at 50.0 µM); 1% in test [6] (setting [7]); 2% in test [6] (setting [8]); 81.5% (active) in test [6] (at 50.0 µM).
On to `ClC(Cl)(Cl)C1=CC2c3ccccc3C1c1ccccc12`, for which the growth inhibition in test [1] (setting [7]) is -14%; in test [1] (setting [8]), 91% (active); in test [1] (at 50.0 µM), 89.7% (active); in test [2] (setting [7]) it was 0%; in test [2] (setting [8]) it was 91% (active); in test [2] (at 50.0 µM), 21.6%. For the same compound, the growth inhibition in test [3] (setting [7]) was -7%; in test [3] (setting [8]) it was 91% (active); in test [3] (at 50.0 µM), 87.8% (active); in test [4] (setting [7]), -3%; in test [4] (setting [8]) it was 90% (active); in test [4] (at 50.0 µM) it was 22.8%. The growth inhibition was -9% in test [5] (setting [7]); 92% (active) in test [5] (setting [8]); 28.7% in test [5] (at 50.0 µM); -6% in test [6] (setting [7]); 92% (active) in test [6] (setting [8]); 89.5% (active) in test [6] (at 50.0 µM).
For the compound `Cc1cc(Cl)cc2c1NC(=O)C2(O)C(C)C(=O)c1ccc(Cl)cc1` (stereo not given), the growth inhibition in test [1] (setting [7]) was -2%; in test [1] (setting [8]), 63%; in test [1] (at 50.0 µM), 99.4% (active); in test [2] (setting [7]), -1%; in test [2] (setting [8]), 71% (active); in test [2] (at 50.0 µM) it was 98.5% (active). Also, the growth inhibition is 11% in test [3] (setting [7]); 77% (active) in test [3] (setting [8]); 99.5% (active) in test [3] (at 50.0 µM); -1% in test [4] (setting [7]); 99% (active) in test [4] (setting [8]); 99.1% (active) in test [4] (at 50.0 µM). Moreover, the growth inhibition was -4% in test [5] (setting [7]); 99% (active) in test [5] (setting [8]); 99.5% (active) in test [5] (at 50.0 µM); -5% in test [6] (setting [7]); 77% (active) in test [6] (setting [8]); 98.8% (active) in test [6] (at 50.0 µM).
Take `O=C1Nc2ccccc2SC1c1ccccc1` (stereo not given): the growth inhibition in test [1] (setting [7]) is 3%; in test [1] (setting [8]) it was 97% (active); in test [1] (at 50.0 µM), 98.2% (active); in test [2] (setting [7]) it was 15%; in test [2] (setting [8]), 99% (active); in test [2] (at 50.0 µM) it was 99.6% (active). The growth inhibition in test [3] (setting [7]) is -2%; in test [3] (setting [8]), 99% (active); in test [3] (at 50.0 µM), 99.5% (active); in test [4] (setting [7]) it was 10%; in test [4] (setting [8]), 99% (active); in test [4] (at 50.0 µM) it was 98.8% (active). Also, the growth inhibition is 19% in test [5] (setting [7]); 98% (active) in test [5] (setting [8]); 99.3% (active) in test [5] (at 50.0 µM); 10% in test [6] (setting [7]); 99% (active) in test [6] (setting [8]); 98.8% (active) in test [6] (at 50.0 µM).
`CCOc1ccccc1/C=N/Nc1nnc(N/N=C/c2ccccc2OCC)c2ccccc12`: the growth inhibition in test [1] (setting [7]) was 0%; in test [1] (setting [8]), 42%; in test [1] (at 50.0 µM) it was 44%; in test [2] (setting [7]), 9%; in test [2] (setting [8]), 64%; in test [2] (at 50.0 µM), 48.8%. Besides, the growth inhibition was -24% in test [3] (setting [7]); 38% in test [3] (setting [8]); 41.5% in test [3] (at 50.0 µM); -10% in test [4] (setting [7]); 58% in test [4] (setting [8]); 45.2% in test [4] (at 50.0 µM). Besides, the growth inhibition in test [5] (setting [7]) was -4%; in test [5] (setting [8]) it was 54%; in test [5] (at 50.0 µM), 44.2%; in test [6] (setting [7]), 7%; in test [6] (setting [8]), 80% (active); in test [6] (at 50.0 µM), 43.9%.

The record behind these values is PubChem BioAssay (NCI).
